# Reference: PubChem BioAssay
# Activity calls are given as the source filed them. No rule for the calls is given here.
# Target: Pantothenate synthetase (Mycobacterium tuberculosis (strain ATCC 25618 / H37Rv)) (UniProt P9WIL5)
# Test: Recombinant Mtb pantothenate synthetase (PanC) inhibitors, coupled enzyme, confirmatory (AID 375);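 also: 0% = full reaction with vehicle and 100% = no enzyme background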
# Conditions: coupled enzyme assay; at 10 µM, active compounds read high
# Pantothenate synthetase (Mycobacterium tuberculosis (strain ATCC 25618 / H37Rv)), sequence (P9WIL5 whole entry, looked up): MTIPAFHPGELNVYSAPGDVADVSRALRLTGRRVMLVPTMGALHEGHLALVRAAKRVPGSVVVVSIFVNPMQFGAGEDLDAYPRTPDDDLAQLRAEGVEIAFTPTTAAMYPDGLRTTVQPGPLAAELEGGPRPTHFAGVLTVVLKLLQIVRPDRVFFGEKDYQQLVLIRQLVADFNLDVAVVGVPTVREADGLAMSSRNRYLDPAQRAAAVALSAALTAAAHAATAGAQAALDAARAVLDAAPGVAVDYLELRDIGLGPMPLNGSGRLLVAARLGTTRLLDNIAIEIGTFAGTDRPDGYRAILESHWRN
row,SMILES,inhibition
1,Nc1nc(N2C(=O)C3CC=CCC3C2=O)nn1-c1ccccc1 (stereo not given),0% (inactive)
2,Cc1ccc(C(c2nnnn2CCC(C)C)N2CCN(C)CC2)cc1 (stereo not given),2% (inactive)
3,Clc1ccc(SCCCCn2ccnc2)cc1,8% (inactive)
4,CCOC(=O)c1cccc(NC(=O)c2ccco2)c1,0% (inactive)
5,O=C(CCS(=O)(=O)c1cccc2nonc12)Nc1cccc2c1CCCC2,1% (inactive)
6,COC(=O)c1ccc2c(=O)n(CC3CCCO3)c(=S)[nH]c2c1 (stereo not given),0% (inactive)
7,CCc1ccc(N2CC(C(=O)OCC(=O)NC3CCS(=O)(=O)C3)CC2=O)cc1 (stereo not given),0% (inactive)
8,CCCn1c(-c2ccc(F)cc2)cnc1SCC(=O)O,0% (inactive)
9,CC12CN3CC(C)(CN(C1)C3c1ccc(Br)cc1)C2 (stereo not given),0% (inactive)
10,O=C(NCC1CCCO1)C1CCN(S(=O)(=O)c2cccc3cccnc23)CC1 (stereo not given),0% (inactive)
11,CCN1CCN(C(=O)c2oc(=O)c3ccccc3c2-c2ccc(C)cc2)CC1,0% (inactive)
12,Cc1cccc(NC(=O)CSc2nnc(-c3cc(C)n(-c4ccccc4)c3C)o2)c1C,0% (inactive)
13,COc1ccc(-c2nc(CCNC(=O)c3ccco3)cs2)cc1OC,5% (inactive)
14,CCOC(=O)N1CCN(C(=O)COc2ccc(S(=O)(=O)NC3CCCCC3)cc2C)CC1,2% (inactive)
15,Nc1cc(N)nc(SCc2ccccc2)n1,0% (inactive)
16,O=C1COc2ccc(C(=O)NCc3ccco3)cc2N1,0% (inactive)
17,O=C(CSc1n[nH]c(-c2ccco2)n1)Nc1sc2c(c1C(=O)Nc1ccccc1)CCCC2,0% (inactive)
18,O=C(Nc1ccccc1)c1ccc(NCC2CCCO2)c(S(=O)(=O)N2CCOCC2)c1 (stereo not given),0% (inactive)
19,Cc1cc(=O)n2nc(N3CCC(C(=O)N4CCN(Cc5ccccc5)CC4)CC3)sc2n1,2% (inactive)
20,COc1cccc(Oc2cnc(N)nc2-c2ccc(OC)cc2O)c1,2% (inactive)

row,SMILES,inhibition
1,C=CCc1c(C)nc(SC)nc1Nc1ccc(C(=O)O)cc1,6% (inactive)
2,CCCC1Cc2c(sc3ncnc(N)c23)CO1 (stereo not given),0% (inactive)
3,COc1ccc2c(c1)C(C)=CC(C)(C)N2C(=O)CSc1nnc(-c2ccc(C)cc2)o1,0% (inactive)
4,CCOC(=O)c1ccccc1NC(=O)N1CCn2c(C)ccc2C1CC (stereo not given),2% (inactive)
5,Nc1cc(CN2C(=O)c3ccccc3C2=O)cc(Cl)c1O,0% (inactive)
6,O=C(c1ccc(Br)o1)N1CCN(c2ccc3nnc(-c4ccccc4)n3n2)CC1,1% (inactive)
7,COCCCN1C(=O)C(O)=C(C(=O)c2ccco2)C1c1ccc(Br)cc1 (stereo not given),6% (inactive)
8,CCOC(=O)c1ccc(N2C(=O)CC(Sc3nnc(C)s3)C2=O)cc1 (stereo not given),0% (inactive)
9,COc1ccc(-c2noc(COc3ccc(C)c(C)c3)n2)cc1OC,0% (inactive)
10,COc1ccccc1-n1c(-c2cccnc2)n[nH]c1=S,0% (inactive)
11,Cn1cccc1Cc1nnc(SCC(=O)Nc2ccc(F)cc2)n1-c1ccc(F)cc1,4% (inactive)
12,CCOc1ccccc1Nc1nnc(SCC(=O)N2CCCC2)s1,0% (inactive)
13,COC(=O)c1cccc(NC(=O)CSc2nnc(COc3ccc(C#N)cc3)n2-c2ccccc2)c1,2% (inactive)
14,CCc1nnc2n1N=C(c1ccc(-c3ccc(Cl)cc3Cl)o1)CS2,3% (inactive)
15,CC(=O)OC1CSc2nc3ccccc3n2C1 (stereo not given),0% (inactive)
16,Cc1ccc(S(=O)(=O)N(CC(=O)N2CCC(C(N)=O)CC2)c2cccc(C(F)(F)F)c2)cc1,0% (inactive)
17,O=C(Nc1ccc2c(c1)OCO2)OCc1ccccc1,0% (inactive)
18,Cc1cc(C)c2c(N)c(C(=O)c3ccccc3)oc2n1,0% (inactive)
19,COc1ccc(-n2ncc3c(NCc4cccs4)ncnc32)cc1,0% (inactive)
20,Cc1nc(NC2=NCN(CCCN3CCOCC3)CN2)nc2c(C)cccc12,0% (inactive)
